# This is one part of a sample in which the strongest signals are shown more often than they occur.
# B1: MSMEG3662-2a (Mycobacterium smegmatis), A0QYH7_MYCS2 (protein)
# chain: MGDTLTAGQKLERGGSLQSGNGAYTLTLQDDGNLVLYARDKAVWSTGTNGQDVVRAEVQTDGNFVLYTAEKPVWHTDTKGKKEVKLVLQDDRNLVLYAKDGPAWSSKTDTTEPPPPAPEPEKEAEVAPAAAEEAAPAPVAEPAPAEPAPAAPPPAPPAPRTYTVVSGDTLWAIAERFYGDGSKYQQIADASGIANPDLIHPGQVLTIP
# Tests used:
# Test in all cases: glycan array binding signal (z-score within array); higher = stronger binding
# Settings in all cases: glycan notation: IUPAC condensed, linker removed
# [1] = molecular target: Fuc(a1-2)Gal(b1-3)GlcNAc(b1-3)GalNAc
# In short: (§1)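 Columns mapping to the same glycan were averaged after glycan names were converted to IUPAC-condensed notation. The data come from 3228 arrays in the Consortium for Functional Glycomics database, limited to those with an available protein sequence. Binding is reported as a within-array Z-score averaged across arrays of one protein sequence and across linkers.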
# [2] = molecular target: Fuc(a1-2)Gal(b1-3)[Fuc(a1-4)]GlcNAc(b1-2)Man(a1-3)[Fuc(a1-2)Gal(b1-3)[Fuc(a1-4)]GlcNAc(b1-2)Man(a1-3)]Man(b1-4)GlcNAc(b1-4)GlcNAc
# In short: as §1
# [3] = molecular target: Fuc(a1-2)Gal(b1-4)GlcNAc(b1-3)GalNAc
# In short: as §1
# [4] = molecular target: Fuc(a1-2)Gal(b1-4)GlcNAc(b1-3)[Fuc(a1-2)Gal(b1-4)GlcNAc(b1-6)]GalNAc
# In short: as §1
# [5] = molecular target: Fuc(a1-2)Gal(b1-4)GlcNAc(b1-3)[Fuc(a1-3)[Gal(b1-4)]GlcNAc(b1-6)]Gal(b1-4)Glc
# In short: as §1
# [6] = molecular target: Fuc(a1-2)[Gal(a1-3)]Gal(b1-3)GlcNAc(b1-2)Man(a1-3)[Fuc(a1-2)[Gal(a1-3)]Gal(b1-3)GlcNAc(b1-2)Man(a1-6)]Man(b1-4)GlcNAc(b1-4)GlcNAc
# In short: as §1
# [7] = molecular target: Fuc(a1-2)[Gal(a1-3)]Gal(b1-4)Glc
# In short: as §1
# [8] = molecular target: Fuc(a1-2)[Gal(a1-3)]Gal(b1-4)GlcNAc(b1-3)[Fuc(a1-2)[Gal(a1-3)]Gal(b1-4)GlcNAc(b1-6)]GalNAc
# In short: as §1
# [9] = molecular target: Fuc(a1-2)[Gal(a1-3)]Gal(b1-4)GlcNAc(b1-6)GalNAc
# In short: as §1
# [10] = molecular target: Fuc(a1-2)[GalNAc(a1-3)]Gal(b1-4)GlcNAc(b1-2)Man
# In short: as §1
# [11] = molecular target: Fuc(a1-3)[Gal3S(b1-4)]GlcNAc
# In short: as §1
# [12] = molecular target: Fuc(a1-3)[GalNAc(b1-4)]GlcNAc
# In short: as §1
# [13] = molecular target: Fuc(a1-4)GlcNAc
# In short: as §1
# [14] = molecular target: Gal(a1-3)[Gal(a1-4)]Gal(b1-4)GlcNAc
# In short: as §1
# [15] = molecular target: Gal(b1-3)GlcNAc(b1-3)Gal(b1-4)GlcNAc(b1-2)[Gal(b1-3)GlcNAc(b1-3)Gal(b1-4)GlcNAc(b1-6)]Man(a1-6)[Gal(b1-3)GlcNAc(b1-3)Gal(b1-4)GlcNAc(b1-2)Man(a1-3)]Man(b1-4)GlcNAc(b1-4)[Fuc(a1-6)]GlcNAc
# In short: as §1
# [16] = molecular target: Gal(b1-3)[Neu5Ac(a2-6)]GalNAc
# In short: as §1
# [17] = molecular target: Gal(b1-3)[Neu5Ac(b2-6)]GalNAc
# In short: as §1
# [18] = molecular target: Gal(b1-4)GlcNAc(a1-6)Gal(b1-4)GlcNAc
# In short: as §1
# [19] = molecular target: Gal(b1-4)GlcNAc(b1-2)[Gal(b1-4)GlcNAc(b1-4)]Man(a1-3)[Gal(b1-4)GlcNAc(b1-2)[Gal(b1-4)GlcNAc(b1-6)]Man(a1-6)]Man(b1-4)GlcNAc(b1-4)GlcNAc
# In short: as §1
# [20] = molecular target: Gal(b1-4)GlcNAc(b1-2)[Gal(b1-4)GlcNAc(b1-4)]Man(a1-3)[GlcNAc(b1-4)][Gal(b1-4)GlcNAc(b1-2)[Gal(b1-4)GlcNAc(b1-6)]Man(a1-6)]Man(b1-4)GlcNAc(b1-4)GlcNAc
# In short: as §1
# [21] = molecular target: Gal(b1-4)GlcNAc(b1-3)Gal(b1-4)GlcNAc(b1-3)Gal(b1-4)GlcNAc(b1-3)Gal(b1-4)GlcNAc(b1-3)Gal(b1-4)GlcNAc(b1-2)Man(a1-3)[Gal(b1-4)GlcNAc(b1-3)Gal(b1-4)GlcNAc(b1-3)Gal(b1-4)GlcNAc(b1-3)Gal(b1-4)GlcNAc(b1-3)Gal(b1-4)GlcNAc(b1-2)Man(a1-6)]Man(b1-4)GlcNAc(b1-4)[Fuc(a1-6)]GlcNAc
# In short: as §1
# [22] = molecular target: Gal(b1-4)GlcNAc(b1-3)Gal(b1-4)GlcNAc(b1-3)[Gal(b1-4)GlcNAc(b1-3)Gal(b1-4)GlcNAc(b1-6)]GalNAc
# In short: as §1
# [23] = molecular target: Gal3S(b1-4)Glc6S
# In short: as §1
# [24] = molecular target: Gal6P(b1-4)GlcNAc
# In short: as §1
# [25] = molecular target: Glc(a1-6)Glc(a1-6)Glc(a1-6)Glc
# In short: as §1
# [26] = molecular target: GlcNAc(b1-3)Gal(b1-4)GlcNAc(b1-2)[GlcNAc(b1-3)Gal(b1-4)GlcNAc(b1-6)]Man(a1-6)[GlcNAc(b1-3)Gal(b1-4)GlcNAc(b1-2)Man(a1-3)]Man(b1-4)GlcNAc(b1-4)GlcNAc
# In short: as §1
# [27] = molecular target: GlcNAc(b1-3)Gal(b1-4)GlcNAc(b1-3)Gal(b1-4)GlcNAc
# In short: as §1
# [28] = molecular target: GlcNAc(b1-3)Gal(b1-4)GlcNAc(b1-3)GalNAc
# In short: as §1
# [29] = molecular target: GlcNAc(b1-4)GlcNAc(b1-4)GlcNAc
# In short: as §1
# [30] = molecular target: GlcNAc(b1-4)GlcNAc(b1-4)GlcNAc(b1-4)GlcNAc(b1-4)GlcNAc
# In short: as §1
# [31] = molecular target: GlcNAc(b1-4)GlcNAc(b1-4)GlcNAc(b1-4)GlcNAc(b1-4)GlcNAc(b1-4)GlcNAc
# In short: as §1
# [32] = molecular target: MurNAc(b1-4)GlcNAc
# In short: as §1
# [33] = molecular target: Neu5Ac(a2-3)Gal(b1-3)GlcNAc
# In short: as §1
# [34] = molecular target: Neu5Ac(a2-3)Gal(b1-4)Glc
# In short: as §1
# [35] = molecular target: Neu5Ac(a2-3)Gal(b1-4)GlcNAc(b1-3)Gal
# In short: as §1
# [36] = molecular target: Neu5Ac(a2-3)Gal(b1-4)GlcNAc(b1-3)Gal(b1-4)GlcNAc
# In short: as §1
# [37] = molecular target: Neu5Ac(a2-3)Gal(b1-4)GlcNAc(b1-6)GalNAc
# In short: as §1
# [38] = molecular target: Neu5Ac(a2-3)Gal(b1-4)[Fuc(a1-3)]GlcNAc
# In short: as §1
# [39] = molecular target: Neu5Ac(a2-3)Gal(b1-4)[Fuc(a1-3)]GlcNAc(b1-3)Gal(b1-4)[Fuc(a1-3)]GlcNAc(b1-3)Gal(b1-4)[Fuc(a1-3)]GlcNAc
# In short: as §1
# [40] = molecular target: Neu5Ac(a2-3)Gal(b1-4)[Fuc(a1-3)]GlcNAc(b1-3)GalNAc
# In short: as §1
# [41] = molecular target: Neu5Ac(a2-3)GalNAc
# In short: as §1
# [42] = molecular target: Neu5Ac(a2-3)[Neu5Ac(a2-6)]GalNAc
# In short: as §1
# [43] = molecular target: Neu5Ac(a2-6)Gal(b1-4)Glc
# In short: as §1
# [44] = molecular target: Neu5Ac(a2-6)Gal(b1-4)GlcNAc(b1-2)Man(a1-3)[Neu5Ac(a2-6)Gal(b1-4)GlcNAc(b1-2)Man(a1-6)]Man(b1-4)GlcNAc(b1-4)GlcNAc
# In short: as §1
# [45] = molecular target: Neu5Ac(a2-6)Gal(b1-4)GlcNAc(b1-2)Man(a1-6)[Man(a1-3)]Man(b1-4)GlcNAc(b1-4)GlcNAc
# In short: as §1
# [46] = molecular target: Neu5Ac(a2-6)Gal(b1-4)GlcNAc(b1-3)Gal(b1-4)GlcNAc(b1-3)Gal(b1-4)GlcNAc(b1-2)Man(a1-3)[Neu5Ac(a2-6)Gal(b1-4)GlcNAc(b1-3)Gal(b1-4)GlcNAc(b1-3)Gal(b1-4)GlcNAc(b1-2)Man(a1-6)]GalNAc
# In short: as §1
# [47] = molecular target: Neu5Ac(a2-6)Gal(b1-4)GlcNAc(b1-3)Gal(b1-4)[Fuc(a1-3)]GlcNAc(b1-3)Gal(b1-4)[Fuc(a1-3)]GlcNAc
# In short: as §1
# [48] = molecular target: Neu5Ac(a2-6)GlcNAc(b1-4)GlcNAc(b1-4)GlcNAc
# In short: as §1
# [49] = molecular target: Neu5Ac(a2-8)Neu5Ac(a2-3)Gal(b1-3)GalNAc(b1-4)[Neu5Ac(a2-8)Neu5Ac(a2-3)]Gal(b1-4)Glc
# In short: as §1
# [50] = molecular target: Neu5Ac(a2-8)Neu5Ac(a2-8)Neu5Ac
# In short: as §1
binder,measurement,setting,value
B1,glycan array binding signal (z-score),[1],-0.084
same,glycan array binding signal (z-score),[2],0.02
same,glycan array binding signal (z-score),[3],0.35
same,glycan array binding signal (z-score),[4],-0.023
same,glycan array binding signal (z-score),[5],-0.103
same,glycan array binding signal (z-score),[6],-0.102
same,glycan array binding signal (z-score),[7],-0.24
same,glycan array binding signal (z-score),[8],0.285
same,glycan array binding signal (z-score),[9],-0.124
same,glycan array binding signal (z-score),[10],-0.046
same,glycan array binding signal (z-score),[11],-0.028
same,glycan array binding signal (z-score),[12],0.413
same,glycan array binding signal (z-score),[13],11.1
same,glycan array binding signal (z-score),[14],-0.039
same,glycan array binding signal (z-score),[15],0.25
same,glycan array binding signal (z-score),[16],-0.105
same,glycan array binding signal (z-score),[17],0.064
same,glycan array binding signal (z-score),[18],-0.067
same,glycan array binding signal (z-score),[19],-0.118
same,glycan array binding signal (z-score),[20],-0.186
same,glycan array binding signal (z-score),[21],0.159
same,glycan array binding signal (z-score),[22],0.038
same,glycan array binding signal (z-score),[23],-0.107
same,glycan array binding signal (z-score),[24],-0.205
same,glycan array binding signal (z-score),[25],-0.182
same,glycan array binding signal (z-score),[26],-0.017
same,glycan array binding signal (z-score),[27],-0.131
same,glycan array binding signal (z-score),[28],-0.121
same,glycan array binding signal (z-score),[29],3.59
same,glycan array binding signal (z-score),[30],8.12
same,glycan array binding signal (z-score),[31],13.9
same,glycan array binding signal (z-score),[32],1.49
same,glycan array binding signal (z-score),[33],-0.039
same,glycan array binding signal (z-score),[34],0.572
same,glycan array binding signal (z-score),[35],-0.15
same,glycan array binding signal (z-score),[36],0.065
same,glycan array binding signal (z-score),[37],-0.234
same,glycan array binding signal (z-score),[38],-0.124
same,glycan array binding signal (z-score),[39],-0.044
same,glycan array binding signal (z-score),[40],0.43
same,glycan array binding signal (z-score),[41],-0.06
same,glycan array binding signal (z-score),[42],-0.161
same,glycan array binding signal (z-score),[43],-0.068
same,glycan array binding signal (z-score),[44],-0.046
same,glycan array binding signal (z-score),[45],-0.14
same,glycan array binding signal (z-score),[46],0.293
same,glycan array binding signal (z-score),[47],-0.129
same,glycan array binding signal (z-score),[48],1.58
same,glycan array binding signal (z-score),[49],0.097
same,glycan array binding signal (z-score),[50],-0.147

# — the supplement of paper PMC8728848
